This note sets out measurements from PMC11006913.

Assay in all cases: PBM; 200 nM protein, PBS
Common to all, as to details: dsDNA, one strand shown

For assay [1], the target named is T1, SIX6 (Homo sapiens, UniProt O95475 114-200, L167I).
T1 sequence: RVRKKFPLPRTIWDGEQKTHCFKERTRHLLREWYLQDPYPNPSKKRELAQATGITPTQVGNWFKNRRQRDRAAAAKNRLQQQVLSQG

The target in assay [2] is T2, SIX6 (Homo sapiens, UniProt O95475 114-200, L143V).
T2 sequence: T1 sequence with L30V, I54L

Assay [3] deals with T3, SIX6 (Homo sapiens, UniProt O95475 114-200, H141N).
T3 sequence: T1 sequence with H28N, I54L

For assay [4], the target named is T4, SIX6 (Homo sapiens, UniProt O95475 114-200, T165P).
T4 sequence: T1 sequence with T52P, I54L

Assay [5] deals with T5, SIX6 (Homo sapiens, UniProt O95475 114-200, L167M).
T5 sequence: T1 sequence with I54M

For assay [6], the target named is T6, SIX6 (Homo sapiens, UniProt O95475 114-200, L143M).
T6 sequence: T1 sequence with L30M, I54L

Assay [7] deals with T7, SIX6 (Homo sapiens, UniProt O95475 114-200, L143I).
T7 sequence: T1 sequence with L30I, I54L

In assay [8] the target is T8, SIX6 (Homo sapiens, UniProt O95475 114-200, T165G).
T8 sequence: T1 sequence with T52G, I54L

Assay [9] deals with T9, SIX6 (Homo sapiens, UniProt O95475 114-200, T139Q).
T9 sequence: T1 sequence with T26Q, I54L

Assay [10] addresses T10, SIX6 (Homo sapiens, UniProt O95475 114-200, T165A).
T10 sequence: T1 sequence with T52A, I54L

Assay [11] has as its target T11, SIX6 (Homo sapiens, UniProt O95475 114-200, L167V).
T11 sequence: T1 sequence with I54V

Assay [12] concerns the target T12, SIX6 (Homo sapiens, UniProt O95475 114-200).
T12 sequence: T1 sequence with I54L

The target of assay [13] is T13, SIX6 (Homo sapiens, UniProt O95475 114-200, T165I).
T13 sequence: T1 sequence with T52I, I54L

Where a chain is given by its changes, count along the chain named.

In the case of AGTTCGGG, the binding signal with SIX6 [1] was 8.99 upbm affinity estimate (log intensity, higher = more binding, comparable within an allelic series); with SIX6 [2] it was 9 upbm affinity estimate (log intensity, higher = more binding, comparable within an allelic series); in the assay with SIX6 [3], 8.96 upbm affinity estimate (log intensity, higher = more binding, comparable within an allelic series); with SIX6 [4] it was 9.14 upbm affinity estimate (log intensity, higher = more binding, comparable within an allelic series); with SIX6 [5] it was 9.03 upbm affinity estimate (log intensity, higher = more binding, comparable within an allelic series); in the assay with SIX6 [6], 9.18 upbm affinity estimate (log intensity, higher = more binding, comparable within an allelic series). The binding signal in the assay with SIX6 [7] was 9.05 upbm affinity estimate (log intensity, higher = more binding, comparable within an allelic series); in the assay with SIX6 [8] it was 9.12 upbm affinity estimate (log intensity, higher = more binding, comparable within an allelic series); in the assay with SIX6 [9] it was 9.14 upbm affinity estimate (log intensity, higher = more binding, comparable within an allelic series); in the assay with SIX6 [10], 8.95 upbm affinity estimate (log intensity, higher = more binding, comparable within an allelic series); with SIX6 [11], 8.74 upbm affinity estimate (log intensity, higher = more binding, comparable within an allelic series); with SIX6 [12], 9.05 upbm affinity estimate (log intensity, higher = more binding, comparable within an allelic series). Also, the binding signal with SIX6 [13] is 8.91 upbm affinity estimate (log intensity, higher = more binding, comparable within an allelic series).
For GATACATA, the binding signal was 11.1 upbm affinity estimate (log intensity, higher = more binding, comparable within an allelic series) in the assay with SIX6 [1]; 10.4 upbm affinity estimate (log intensity, higher = more binding, comparable within an allelic series) in the assay with SIX6 [2]; 11 upbm affinity estimate (log intensity, higher = more binding, comparable within an allelic series) with SIX6 [3]; 10 upbm affinity estimate (log intensity, higher = more binding, comparable within an allelic series) in the assay with SIX6 [4]; 10.7 upbm affinity estimate (log intensity, higher = more binding, comparable within an allelic series) with SIX6 [5]; 10.9 upbm affinity estimate (log intensity, higher = more binding, comparable within an allelic series) in the assay with SIX6 [6]. Also, the binding signal was 10.4 upbm affinity estimate (log intensity, higher = more binding, comparable within an allelic series) with SIX6 [7]; 11 upbm affinity estimate (log intensity, higher = more binding, comparable within an allelic series) in the assay with SIX6 [8]; 11.1 upbm affinity estimate (log intensity, higher = more binding, comparable within an allelic series) with SIX6 [9]; 11 upbm affinity estimate (log intensity, higher = more binding, comparable within an allelic series) in the assay with SIX6 [10]; 10.8 upbm affinity estimate (log intensity, higher = more binding, comparable within an allelic series) in the assay with SIX6 [11]; 10.9 upbm affinity estimate (log intensity, higher = more binding, comparable within an allelic series) with SIX6 [12]. Moreover, the binding signal in the assay with SIX6 [13] was 10.8 upbm affinity estimate (log intensity, higher = more binding, comparable within an allelic series).
With GGCCCCGA, the binding signal with SIX6 [1] is 9 upbm affinity estimate (log intensity, higher = more binding, comparable within an allelic series); with SIX6 [2], 8.8 upbm affinity estimate (log intensity, higher = more binding, comparable within an allelic series); with SIX6 [3], 8.92 upbm affinity estimate (log intensity, higher = more binding, comparable within an allelic series); with SIX6 [4], 8.86 upbm affinity estimate (log intensity, higher = more binding, comparable within an allelic series); with SIX6 [5], 8.96 upbm affinity estimate (log intensity, higher = more binding, comparable within an allelic series); with SIX6 [6], 8.93 upbm affinity estimate (log intensity, higher = more binding, comparable within an allelic series). The binding signal with SIX6 [7] is 8.91 upbm affinity estimate (log intensity, higher = more binding, comparable within an allelic series); in the assay with SIX6 [8], 9.02 upbm affinity estimate (log intensity, higher = more binding, comparable within an allelic series); with SIX6 [9] it was 9.12 upbm affinity estimate (log intensity, higher = more binding, comparable within an allelic series); with SIX6 [10], 8.81 upbm affinity estimate (log intensity, higher = more binding, comparable within an allelic series); in the assay with SIX6 [11], 8.95 upbm affinity estimate (log intensity, higher = more binding, comparable within an allelic series); with SIX6 [12] it was 8.99 upbm affinity estimate (log intensity, higher = more binding, comparable within an allelic series). Also, the binding signal with SIX6 [13] was 8.84 upbm affinity estimate (log intensity, higher = more binding, comparable within an allelic series).
With CTGTATCA, the binding signal with SIX6 [1] was 11.2 upbm affinity estimate (log intensity, higher = more binding, comparable within an allelic series); with SIX6 [2], 10.3 upbm affinity estimate (log intensity, higher = more binding, comparable within an allelic series); with SIX6 [3] it was 11.2 upbm affinity estimate (log intensity, higher = more binding, comparable within an allelic series); with SIX6 [4] it was 9.69 upbm affinity estimate (log intensity, higher = more binding, comparable within an allelic series); with SIX6 [5], 10.6 upbm affinity estimate (log intensity, higher = more binding, comparable within an allelic series); with SIX6 [6], 10.9 upbm affinity estimate (log intensity, higher = more binding, comparable within an allelic series). Further, the binding signal with SIX6 [7] was 10.3 upbm affinity estimate (log intensity, higher = more binding, comparable within an allelic series); with SIX6 [8], 11.1 upbm affinity estimate (log intensity, higher = more binding, comparable within an allelic series); with SIX6 [9], 11.1 upbm affinity estimate (log intensity, higher = more binding, comparable within an allelic series); with SIX6 [10], 11.1 upbm affinity estimate (log intensity, higher = more binding, comparable within an allelic series); with SIX6 [11], 10.9 upbm affinity estimate (log intensity, higher = more binding, comparable within an allelic series); with SIX6 [12], 10.9 upbm affinity estimate (log intensity, higher = more binding, comparable within an allelic series). For the same sequence, in the assay with SIX6 [13], the binding signal is 10.9 upbm affinity estimate (log intensity, higher = more binding, comparable within an allelic series).
Regarding CGGTATCA, the binding signal with SIX6 [1] was 11.3 upbm affinity estimate (log intensity, higher = more binding, comparable within an allelic series); with SIX6 [2], 10.3 upbm affinity estimate (log intensity, higher = more binding, comparable within an allelic series); with SIX6 [3], 11.3 upbm affinity estimate (log intensity, higher = more binding, comparable within an allelic series); in the assay with SIX6 [4], 9.64 upbm affinity estimate (log intensity, higher = more binding, comparable within an allelic series); with SIX6 [5] it was 10.6 upbm affinity estimate (log intensity, higher = more binding, comparable within an allelic series); with SIX6 [6] it was 11 upbm affinity estimate (log intensity, higher = more binding, comparable within an allelic series). The binding signal with SIX6 [7] was 10.4 upbm affinity estimate (log intensity, higher = more binding, comparable within an allelic series); in the assay with SIX6 [8] it was 11.5 upbm affinity estimate (log intensity, higher = more binding, comparable within an allelic series); with SIX6 [9] it was 11.4 upbm affinity estimate (log intensity, higher = more binding, comparable within an allelic series); in the assay with SIX6 [10], 11.3 upbm affinity estimate (log intensity, higher = more binding, comparable within an allelic series); with SIX6 [11], 11 upbm affinity estimate (log intensity, higher = more binding, comparable within an allelic series); with SIX6 [12], 11.1 upbm affinity estimate (log intensity, higher = more binding, comparable within an allelic series). Besides, the binding signal with SIX6 [13] is 11 upbm affinity estimate (log intensity, higher = more binding, comparable within an allelic series).
Take GCAAAGCC: the binding signal with SIX6 [1] was 8.97 upbm affinity estimate (log intensity, higher = more binding, comparable within an allelic series); in the assay with SIX6 [2], 8.93 upbm affinity estimate (log intensity, higher = more binding, comparable within an allelic series); with SIX6 [3], 8.96 upbm affinity estimate (log intensity, higher = more binding, comparable within an allelic series); with SIX6 [4], 9 upbm affinity estimate (log intensity, higher = more binding, comparable within an allelic series); with SIX6 [5], 9.02 upbm affinity estimate (log intensity, higher = more binding, comparable within an allelic series); with SIX6 [6], 8.9 upbm affinity estimate (log intensity, higher = more binding, comparable within an allelic series). Besides, the binding signal was 8.91 upbm affinity estimate (log intensity, higher = more binding, comparable within an allelic series) with SIX6 [7]; 8.9 upbm affinity estimate (log intensity, higher = more binding, comparable within an allelic series) with SIX6 [8]; 9 upbm affinity estimate (log intensity, higher = more binding, comparable within an allelic series) with SIX6 [9]; 8.93 upbm affinity estimate (log intensity, higher = more binding, comparable within an allelic series) with SIX6 [10]; 8.94 upbm affinity estimate (log intensity, higher = more binding, comparable within an allelic series) with SIX6 [11]; 8.98 upbm affinity estimate (log intensity, higher = more binding, comparable within an allelic series) in the assay with SIX6 [12]. For the same sequence, the binding signal in the assay with SIX6 [13] was 8.92 upbm affinity estimate (log intensity, higher = more binding, comparable within an allelic series).
